Assay outcomes as filed in PubChem.
ClpP mod: qHTS Assay for Activators of ClpP. ATP-dependent Clp protease proteolytic subunit (Bacillus subtilis (strain 168)), P80244. AID 651965, 2013. 340,000 compounds, 1.9% hits. purified B. subtilis ClpP, FRET peptide cleavage, 20 min. Potency, µM (series often up to 57.5 µM), without a hit: at the highest dose activity change, negative = active; active = well fitted falling curve with a large enough effect; inconclusive = small, poorly fitted or top-dose-only effect; inactive = no such curve, though single readings can be large or run the other way; note: the source files actives as falling curves though it sought activators and does not explain the sign; nearly all actives have a fitted effect of over 65% in size
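ClpP 10 microg/mL final, pH 8 Tris/KCl buffer with BSA, glycerol, Tween-20; compound pinned in; FRET-FV substrate; RT 20 min; Ex320/Em430; ΔFRET vs ADEP 5.8 microM, DMSO, no enzyme.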
DT40 TDP1 CPT: growth inhibition of DT40 Tdp1-/-;hTDP1 cells with camptothecin (screen for TDP1 inhibitors). chicken DT40 Tdp1-/-;hTDP1 cells + 20 nM CPT, ATP luminescence, 48 h. Potency, µM (top dose mostly 46.2 µM), without a hit: at the highest dose activity change, negative = growth inhibition, hits mostly inhibitors. 420,000 compounds, 12% hits. AID 686979; note: % is set by controls: 0 for no effect and ±100 for the full control effect; nearly all actives have a fitted effect of over 55% in size
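Cell growth measured by CellTiter-Glo luminescence after a minimum 48 h, 37 C compound exposure with 20 nM CPT in Tdp1-knockout DT40 cells stably expressing hTDP1, seeded 400/well; qHTS titration format.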
DT40 TDP1 no CPT: qHTS for Inhibitors of human tyrosyl-DNA phosphodiesterase 1 (TDP1): qHTS in cells in absence of CPT; 420,000 compounds, 15% hits; Potency, µM (series often up to 46.2 µM), for inactives: at the top dose activity change, negative = growth inhibition, hits mostly inhibitors; DT40 Tdp1-/- hTDP1 cells, no CPT, ATP luminescence, 48 h; note: % is set by controls: 0 for no effect and ±100 for the full control effect; nearly all actives have a fitted effect of over 55% in size
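Readout: luminescence from CellTiter-Glo after 30 min in the dark at RT. Cells: DT40 Tdp1-/- with stable hTDP1, 400/well. Exposure: compounds alone, ≥48 hr, 37 °C.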
TDP1 inh: blocks human tyrosyl-DNA phosphodiesterase 1; recombinant TDP1, AlphaScreen DNA substrate cleavage; Potency, µM (series often up to 130 µM), without a hit: top-dose activity change, negative = inhibition, hits mostly inhibitors; AID 485290; 350,000 compounds, 0.28% hits; note: % is set by controls: 0 for no effect and ±100 for the full control effect; nearly all actives have a fitted effect of over 40% in size
Target sequence (Q9NUW8 whole entry, looked up): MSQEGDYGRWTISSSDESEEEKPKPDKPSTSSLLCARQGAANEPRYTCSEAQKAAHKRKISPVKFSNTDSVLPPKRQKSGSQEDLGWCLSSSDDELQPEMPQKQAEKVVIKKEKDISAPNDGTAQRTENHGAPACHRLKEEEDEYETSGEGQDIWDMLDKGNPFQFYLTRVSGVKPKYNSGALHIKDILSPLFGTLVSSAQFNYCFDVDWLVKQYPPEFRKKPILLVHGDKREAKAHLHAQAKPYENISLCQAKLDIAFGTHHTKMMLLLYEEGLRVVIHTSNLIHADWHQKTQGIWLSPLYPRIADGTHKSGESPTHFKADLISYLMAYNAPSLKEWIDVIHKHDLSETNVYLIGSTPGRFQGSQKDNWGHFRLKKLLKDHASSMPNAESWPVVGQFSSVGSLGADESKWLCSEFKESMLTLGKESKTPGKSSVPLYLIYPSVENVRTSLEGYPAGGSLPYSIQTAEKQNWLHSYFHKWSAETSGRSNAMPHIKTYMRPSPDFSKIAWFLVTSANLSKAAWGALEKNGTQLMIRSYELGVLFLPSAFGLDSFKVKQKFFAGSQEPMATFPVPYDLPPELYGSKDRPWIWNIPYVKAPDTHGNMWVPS
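Enzyme-compound mixtures sat 15 min at room temperature, followed by a 5 min reaction with 15 nM final substrate and 10 min with AlphaScreen beads. Recombinant human Tdp1 was used at 1 nM final.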
* = called active by the depositor; ? = inconclusive; . = not tested or not shown; [ ] = another dose, or the depositor's remark. Hits are enriched below; roughly 17% of the tested compounds scored in any of these assays. Unless noted, calls come from the whole dose curve; as a rule, active = well fitted curve in the direction sought with a large enough effect; inconclusive = small, poorly fitted or top-dose-only effect, or another doubt; inactive = no such curve, though single readings can be large; an effect the other way counts as inactive or inconclusive. Potency is the fitted concentration of half-maximal effect.

SMILES	ClpP mod	DT40 TDP1 CPT	DT40 TDP1 no CPT	TDP1 inh
COc1ccc(-c2cc3nc(C)n(N)c(=O)c3s2)cc1	4%	5.8µM*	5.8µM*	.
O=c1n(Cc2ccc([N+](=O)[O-])cc2)c2ccccc2c2nc(-c3ccccc3)nn12	0%	7.3µM*	?	2%
CCOc1ccc2nc(N3CCCC(C(=O)NCCCN4CCCCC4)C3)sc2c1 (centres undefined)	1%	?	?	1%
Cc1c(Cl)cccc1-n1ncc(C(=O)Nc2ccc(F)cc2F)c1C1CCN(C(=O)OC(C)(C)C)CC1	-1%	?	15µM*	7%
Cc1ccccc1CNC(=O)c1ccc2c(c1)c(C)c(C)n2C	-19%	?	?	11%
Cc1ccc(S(=O)(=O)N/N=C\C=C\c2ccccc2)cc1	-2%	-2%	-1%	3%
FC(F)(F)c1cc(CCN2CCNC[C@@H]2Cc2ccccc2)cc(C(F)(F)F)c1	-1%	21µM*	?	.
O=C(COC(=O)CN1C(=O)C2CCCCC2C1=O)Nc1cc(F)ccc1F (centres undefined)	1%	?	-30%	-5%
CCOC(=O)C1CCCN(C(=O)c2cc3c(Cl)nc4ccccc4c3s2)C1 (centres undefined)	-12%	?	18µM*	0%
O=C(Nc1nccs1)C1CC(=O)N(Cc2ccco2)C1 (centres undefined)	.	5%	-4%	1%
CN1CCN(C(=O)CCCN2C(=O)/C(=C/c3ccc(Cl)cc3)SC2=S)CC1	1%	15µM*	12µM*	6%
CC1(C)O[C@@H]2C[C@H]3[C@H]4C[C@H](F)C5=CC(=O)CC[C@]5(C)[C@@H]4[C@H](O)C[C@]3(C)[C@]2(C(=O)CO)O1	.	.	.	12%[21 µM]
CCC(C)NC(=O)CSc1nnc(-c2ccc(C)cc2)c(-c2ccc(C)cc2)n1 (centres undefined)	0%	?	?	8%
N#Cc1nc(-c2ccc(OCc3ccc(Cl)cc3)cc2)oc1NCc1cccnc1	28µM*	-8%	?	4%
COC(=O)[C@@]12C[C@@H](CC(=O)NCCCN3CCCC3=O)C(=O)N(Cc3ccco3)C1=CCC(C)(C)C2	0%	1%	21%	.
Cc1ccc2nc(-c3ccc(F)cc3)c(NC(C)(C)CC(C)(C)C)n2c1	?	16µM*	8.2µM*	3%
O=C(NCc1ccccc1Cl)c1ccc(NC(=O)c2nsc3ccccc23)cc1	?	18µM*	18µM*	0%
Cc1ccc(NC(=S)Nc2ccc(Cl)c(Cl)c2)c(OC(F)F)c1	4%	21µM*	18µM*	2%
O=C(O)CCc1nn2c3ccccc3nc2n(CCN2CCCCC2)c1=O	18µM*	6%	-1%	0%
O=c1c(Cl)cc(Cl)nn1-c1ccccc1	-1%	2.1µM*	1.5µM*	1%
O=C(CCS(=O)(=O)c1ccccc1)Nc1ccc(N2CCN(Cc3ccccc3)CC2)cc1	-2%	?	?	1%
COCCn1c(SCc2cnc(-c3ccccc3)s2)nnc1-c1ccncc1	-3%	21µM*	?	6%
CCOc1ccc(NC(=O)Cn2c(=O)n(CCCCC(=O)NCc3ccc4c(c3)OCO4)c(=O)c3ccccc32)cc1	-1%	?	-24%	-1%
CCCC12CN3CC(C)(CN(C1)C3c1ccc(OC(C)C)cc1)C2=O (centres undefined)	0%	-30%	?	-4%
CCn1c(-c2ccccc2F)nc2cc(NC(C)=O)cc(C(=O)N(C)Cc3ccccn3)c21	.	4%[9.04 µM]	-3%	.
SMILES	ClpP mod	DT40 TDP1 CPT	DT40 TDP1 no CPT	TDP1 inh
CCCC[P+](CCCC)(CCCC)Cc1ccc(NC(=O)[C@@H](Cc2ccc3ccccc3c2)NC(=NC2CCCCC2)NC2CCCCC2)cc1	.	13µM*	17µM*	14%
COc1ccc(F)c(CN2CCCC(CO)(Cc3cccc(Cl)c3)C2)c1 (centres undefined)	0%	?	?	.
CC1CCc2cc(F)cc3c2N1C(=O)C(C(=O)Nc1cnccn1)C3=O (centres undefined)	-3%	1µM*	0.79µM*	2%
O=C(/C=C/c1cc([N+](=O)[O-])ccc1OC(F)F)Nc1cccc([N+](=O)[O-])c1	0%	1%	2%	.
O=C(NCc1ccccc1)C12CC3CC(CC(Cl)(C3)C1)C2	32µM*	2%	-24%	2%
Cn1ccc2cc(S(=O)(=O)N3CCCN(C(=O)Nc4ccccc4Br)CC3)ccc21	-14%	.	.	-4%
COc1ccc(Nc2nc(C)nc3c2nnn3Cc2ccccc2)cc1OC	60%	?	23µM*	-3%
Cc1ccc(/C(O)=C/c2nc3ccccc3oc2=O)cc1	.	-27%	?	.
CCOc1ccc(CN2CCN(S(=O)(=O)c3ccc(NC(C)=O)cc3)CC2)cc1	.	?	15µM*	6%
O=C(c1ccc(Cl)s1)N1CCN(c2ncccn2)CC1	.	-26%	?	-4%
Cc1cc(O)c(Sc2ncn[nH]2)cc1NS(=O)(=O)c1ccc(Cl)cc1	0%	-23%	-1%	0%
Cc1cc(OC(C)C(=O)N(Cc2ccco2)C2CCS(=O)(=O)C2)ccc1Cl (centres undefined)	0%	?	?	.
CCCn1c(SCc2nc3sc(C)c(C)c3c(=O)[nH]2)nc2ccccc2c1=O	1%	?	15µM*	1%
CCOC(=O)N1CCC(N2C(=O)c3ccccc3C2Nc2cc(C)cc(C)c2)CC1 (centres undefined)	.	?	15µM*	4%
CC(C)(C)[C@H]1CCC(=O)N([C@H](CSc2ccc(Br)cc2)Cc2ccccc2)CC1	0%	18µM*	14µM*	0%
COc1cc(/C=N/NC(N)=S)ccc1OCC(=O)Nc1ccc(C)cc1	-5%	?	-27%	-4%
Cc1cc(F)ccc1NC(=O)CCS(=O)(=O)c1cc2c(cc1C)NC(=O)CO2	-2%	.	.	-4%
COc1ccc(-n2c(SC3CCOC3=O)nc3ccccc3c2=O)cc1Cl (centres undefined)	0%	13µM*	?	3%
CCOC(=O)c1ccc(-c2ccc(/C=C(\C#N)C(=O)NCC3CCCO3)o2)cc1 (centres undefined)	91%	21µM*	23µM*	1%
CCN1CCCC1CNC(=O)c1cc(COc2ccc(C)c(C)c2)on1 (centres undefined)	-2%	-28%	-13%	2%
CCC(=O)N1c2nc(C(C)C)nn2C2(CCCCC2)[C@@H]2CCCC[C@@H]21	0%	8.2µM*	4.1µM*	1%
C[C@H](CO)N1C[C@H](C)[C@@H](CN(C)S(=O)(=O)c2cn(C)cn2)Oc2c(NC(=O)Nc3ccc(C(F)(F)F)cc3)cccc2C1=O	-3%	?	-86%	2%
CC(C)C(NC(=O)c1ccc(F)cc1)C(=O)NCC1CCCO1 (centres undefined)	2%	-14%	-12%	3%
O=C(CSC1=Nc2ccccc2C2=NC(CC(=O)NC3CCCCC3)C(=O)N12)Nc1ccc(F)cc1 (centres undefined)	14µM*	?	-94%	0%
COc1ccc(Nc2nc3cc(C)ccc3cc2C#N)cc1	.	?	-24%	.
CC(=O)c1c(C)oc2ccc(N(C(C)=O)S(=O)(=O)c3cccc([N+](=O)[O-])c3)cc12	1%	21µM*	?	1%
COc1ccc(CCNC(=O)COC(=O)c2cc(S(=O)(=O)N3CCOCC3)ccc2C)cc1OC	0%	18µM*	?	1%
